“And” between values parts separate entries of the source, which are not always exact repeats. Equal values may be shown once. For part of these data: Entries with a potency or affinity are not part of this list. The source made the active and inactive calls.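 The calls were made as follows, unless noted: active = compounds whose cell count with miR-34 switched on is under 0.7 times the count with it off; inactive = the rest.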
Experiments:
[1] = Cy5 fluorescence quenching or enhancement artefacts, artefact control for HCV NS3 helicase inhibitor project, biochemical, LOPAC1280 (AID 687037; call rule not given here); details: Cy5-DNA-NS3h complex fluorescence interference counterscreen
[2] = differential killing of epithelial or mesenchymal cells, primary screen, imaging, PC-3E GFP, TEM4-18 mCherry, co-culture (AID 1345086;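 active = compounds killing one labelled cell type while sparing the other, by normalised counts and ratio limits, not self-fluorescent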;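 as to all read-outs here: cells exposed to compound for 72 h before imaging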;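 as to red/green cell ratio (normalised): normalised mesenchymal count divided by normalised epithelial count so high means epithelial killing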); details: imaging cell counts, at 1 µM; for red/green cell ratio (normalised): actives lie on both sides, counts scaled to control wells, 1 = unselective
[3] = sensitizers of A549 cells to miR-34 induction, primary screen, imaging, A549 dox-inducible miR-34, nuclei and caspase counts (AID 1347080); details: A549 miR-34 inducible, Hoechst nuclei count, 48 h
[4] = phospholipid biosynthesis inhibitors in animal cells, primary screen, cell-based, LOPAC library, screen 4 (AID 1347384; call rule not given here); details: phospholipid biosynthesis inhibition screen, at 10 µM
[5] = viability rescue of complex I mutant cybrids, primary screen, cell-based, galactose medium, ATP luminescence (AID 1645843;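 active = z-score of at least 1.8 in each of two replicates, scored against plate mean and spread of sample wells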;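 also: positive z means more ATP and so rescue of galactose-driven cybrid death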); details: complex I mutant cybrid cells, 72 h, stronger effect = higher value
[6] = liver-stage malaria parasite growth inhibition, primary screen, cell-based, HepG2, luciferase luminescence, HepG2 viability (AID 624349; in the data active = parasite load remaining mostly below about 12%, no sharp cut-off; inactive = mostly above about 10%;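 also: 100% = mean of DMSO negative control wells on the same plate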); details: P. berghei liver stage in HepG2, luciferase luminescence, concentration not given here; parasite load remaining: stronger effect = lower value; viability: measured here: HepG2 viability without parasites
[7] = survival rescue of mitochondrial mutant cells in low glucose, primary screen, MELAS cybrids, Rieske KO mouse fibroblasts, CellTiter-Glo (AID 1508586;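 active = mean z-score across replicates of 1.96 or higher in either the MELAS or the Rieske mutant cell line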;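 also: z relative to plate mean and SD of compound and empty wells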)
[8] = biological target: NAD(+) hydrolase SARM1 (Homo sapiens) (UniProt Q6SZW1); assay: SARM1 TIR NADase inhibitors, cell lysate, NAD-Glo luminescence (AID 1508614;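 active = compound whose remaining NAD level is above about 45 nM, limit read from the data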;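 also: higher remaining NAD means stronger inhibition of SARM1 NADase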); details: SAM-TIR HEK293T lysate NADase, at 1 µM, stronger effect = higher value
NAD(+) hydrolase SARM1 (Homo sapiens), sequence (Q6SZW1 whole entry, looked up, the tested form may be a part): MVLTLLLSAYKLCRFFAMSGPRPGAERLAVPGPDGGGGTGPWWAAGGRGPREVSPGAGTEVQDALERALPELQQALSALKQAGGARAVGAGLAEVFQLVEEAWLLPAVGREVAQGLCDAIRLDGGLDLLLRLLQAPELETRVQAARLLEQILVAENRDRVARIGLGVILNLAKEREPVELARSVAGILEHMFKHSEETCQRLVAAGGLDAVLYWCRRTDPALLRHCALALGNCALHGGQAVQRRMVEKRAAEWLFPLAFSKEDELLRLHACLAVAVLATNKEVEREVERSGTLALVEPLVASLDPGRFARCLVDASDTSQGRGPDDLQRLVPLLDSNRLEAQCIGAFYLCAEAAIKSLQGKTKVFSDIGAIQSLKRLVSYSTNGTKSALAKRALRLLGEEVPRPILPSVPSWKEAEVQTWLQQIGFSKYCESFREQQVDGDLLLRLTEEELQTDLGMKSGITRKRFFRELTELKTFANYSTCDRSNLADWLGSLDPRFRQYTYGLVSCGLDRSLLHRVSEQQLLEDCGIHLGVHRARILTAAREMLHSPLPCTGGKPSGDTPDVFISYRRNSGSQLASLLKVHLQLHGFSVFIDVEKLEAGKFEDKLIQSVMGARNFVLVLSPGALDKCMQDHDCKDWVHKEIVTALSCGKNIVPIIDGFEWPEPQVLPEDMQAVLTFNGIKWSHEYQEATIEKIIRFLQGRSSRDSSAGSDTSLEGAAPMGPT

[9] = biological target: Mitogen-activated protein kinase 7 (Homo sapiens) (UniProt Q13164); assay: ERK5 transactivation activators in reporter cells, primary screen, cell-based, HTS (AID 1508626;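 active = luciferase signal above three times the same-plate solvent-only control wells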;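 also: luciferase driven by Gal4-ERK5 fusion binding five Gal4 sites before minimal TATA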); details: HeLa Gal4-ERK5 transactivation, 18 h, at 5 µM, stronger effect = higher value
Mitogen-activated protein kinase 7 (Homo sapiens), sequence (Q13164 whole entry, looked up, the tested form may be a part): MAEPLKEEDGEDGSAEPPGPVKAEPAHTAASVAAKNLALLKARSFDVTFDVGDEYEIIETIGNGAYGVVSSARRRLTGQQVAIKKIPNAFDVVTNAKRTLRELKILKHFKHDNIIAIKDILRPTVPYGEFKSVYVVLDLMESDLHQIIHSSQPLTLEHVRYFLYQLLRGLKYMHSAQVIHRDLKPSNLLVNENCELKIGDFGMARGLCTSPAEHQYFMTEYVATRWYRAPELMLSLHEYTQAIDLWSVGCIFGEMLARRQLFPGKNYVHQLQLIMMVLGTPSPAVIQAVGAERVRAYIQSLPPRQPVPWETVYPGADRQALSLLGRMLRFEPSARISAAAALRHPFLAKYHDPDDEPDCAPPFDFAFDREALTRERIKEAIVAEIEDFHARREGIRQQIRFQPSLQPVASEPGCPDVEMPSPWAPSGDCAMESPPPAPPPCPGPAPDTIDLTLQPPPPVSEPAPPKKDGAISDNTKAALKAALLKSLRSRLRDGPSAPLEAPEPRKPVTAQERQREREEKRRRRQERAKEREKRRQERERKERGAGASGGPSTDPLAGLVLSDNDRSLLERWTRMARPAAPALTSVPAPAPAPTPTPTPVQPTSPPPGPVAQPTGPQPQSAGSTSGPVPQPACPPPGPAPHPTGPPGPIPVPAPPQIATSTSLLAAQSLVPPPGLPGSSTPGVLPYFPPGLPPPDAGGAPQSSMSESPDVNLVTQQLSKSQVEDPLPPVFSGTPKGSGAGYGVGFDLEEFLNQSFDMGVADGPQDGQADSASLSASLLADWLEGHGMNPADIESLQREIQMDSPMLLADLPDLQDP

[10] = circadian clock period modulators, cell-based, LOPAC library, luminescence reporter (AID 2774; call rule not given here;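 also: values are relative to mean of DMSO wells on each plate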); details: circadian reporter cells, at 7 µM, actives lie on both sides
[11] = hESC survival regulators, cell-based (AID 493140; call rule not given here;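 also: cells exposed to compounds for four days before counting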); details: human embryonic stem cell survival screen; stronger effect = higher value
[12] = test system: Hepatitis C virus NS3 helicase; assay: HCV NS3 helicase inhibitors, primary screen, biochemical, fluorescence polarization, LOPAC1280 library (AID 687035; in the data active = inhibition above about 37%); details: Purified HCV NS3 helicase, Cy5-dT15 ssDNA binding fluorescence polarization; stronger effect = higher value; concentration not given here
[13] = polyglutamine-triggered caspase-3 activation inhibitors, cell-based (AID 1583); details: polyglutamine-induced caspase-3 activation, cell assay; stronger effect = higher value;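 tested at 10 µM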
[14] = suppressors of polyQ aggregation in yeast, 75Q-TubU reporter (AID 1593); details: Yeast 75Q polyglutamine aggregation reporter
[15] = rescue of polyQ-huntingtin neuronal dysfunction in worms, whole organism, C. elegans mechanosensory neurons, N-terminal huntingtin (AID 1599); details: touch response, stronger effect = higher value
[16] = inhibitors of mitochondrial cytochrome c release, biochemical, purified mitochondria (AID 1603); details: stronger effect = lower value;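 also: mouse liver mitochondria challenged with calcium chloride; signal normalized to the plate average as 100%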
[17] = inhibitors of polyQ protein aggregation (AID 1604); details: polyglutamine-induced protein aggregation inhibition assay; stronger effect = higher value; tested at 2.5 µM
[18] = enhancers of glutamate uptake in motor neurons, MN-1 cell line (AID 1612); details: MN-1 motor neuron cells, stronger effect = higher value;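 also: tested at 1 µM final; 0% = mean of DMSO vehicle wells on each plate; positive means more glutamate uptake than control and negative means less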
[19] = reducers of polyQ inclusions in PC12 cells, cell-based, NGF-treated PC12, GFPQ80 (AID 1614); details: PC12 NGF-treated GFP-polyQ80 inclusion reduction;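 also: lower means fewer inclusions and 0 means no inclusions at all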
[20] = suppressors of polyglutamine aggregation in yeast, 75Q-TubH (AID 1616); details: S. cerevisiae 75Q-TubH polyglutamine aggregation suppression; stronger effect = higher value
[21] = measured here: epithelial PC-3E GFP cell survival
[22] = measured here: mesenchymal TEM4-18 mCherry cell survival
[23] = stronger effect = lower value, cell number ratio, induced over uninduced
[24] = measured here: relative caspase fold change +Dox/-Dox
[25] = measured here: total cells with miR-34 induction, stronger effect = lower value
[26] = measured here: total cells without miR-34 induction
[27] = MELAS cybrid survival, CellTiter-Glo 48 h, stronger effect = higher value
[28] = Rieske KO mouse fibroblast survival, CellTiter-Glo 72 h

With `CN1C2CCCC1CC(NC(=O)c1nn(C)c3ccccc13)C2` (centres undefined) the fluorescence ratio (interference) [1] was 1 (inactive), the red/green cell ratio (normalised) [2] was 0.96 (inactive) and the normalised cell number [2, 21] was 0.99. For the same compound, the normalised cell number [2, 22] was 0.95, the fold change [3, 23] was 0.966 (inactive) and 0.87 (inactive) and the fold change [3, 24] was 1.65 and 2.43. The cell count [3, 25] was 10200 and 8870, the cell count [3, 26] was 10600 and 10200 and the outcome [4] was “inactive”. For the same compound, the z-score [5] was -0.44 (inactive) and 0.15 (inactive).
For `O=C(O)[C@H]1/C(=C/CO)O[C@@H]2CC(=O)N21`, the parasite load remaining [6] was 50.6% (inactive), the viability [6] was 103% and the red/green cell ratio (normalised) [2] was 1.31 (inactive). For the same compound, the normalised cell number [2, 21] was 0.86, the normalised cell number [2, 22] was 1.13 and the fold change [3, 23] was 0.901 (inactive). It also gave a fold change [3, 24] of 3.53, a cell count [3, 25] of 11900 and a cell count [3, 26] of 13200. The z-score [7, 27] was -0.304 (inactive), the z-score [7, 28] was -1.19 and the remaining NAD [8] was 10 nM (inactive). For the same compound, the luciferase signal [9] was 76 AU (inactive).
With `CCC(NC(C)C)C(O)c1ccc(O)c(O)c1` (centres undefined) the period change [10] was 0.18 h (inactive), the survival [11] was 6.67 (inactive) and the parasite load remaining [6] was 55.9% (inactive) and 47.9% (inactive). For the same compound, the viability [6] was 94.3% and 104%, the inhibition [12] was -1% (inactive) and the fluorescence ratio (interference) [1] was 0.9 (inactive). For the same compound, the red/green cell ratio (normalised) [2] was 1.04 (inactive), the normalised cell number [2, 21] was 0.9 and the normalised cell number [2, 22] was 0.93. The fold change [3, 23] was 1.08 (inactive) and 0.894 (inactive) and 0.889 (inactive), the fold change [3, 24] was 0.697 and 1.09 and 4.01 and the cell count [3, 25] was 10800 and 8990 and 12000. The cell count [3, 26] was 9990 and 10100 and 13500, the outcome [4] was “inactive” and the z-score [7, 27] was -0.772 (inactive). For the same compound, the z-score [7, 28] was -0.513, the remaining NAD [8] was 10 nM (inactive) and the luciferase signal [9] was 212 AU (inactive). For the same compound, the z-score [5] was -1.29 (inactive).
In the case of `CC1(C)S[C@@H]2[C@H](NC(=O)COc3ccccc3)C(=O)N2[C@H]1C(=O)O`, the inhibition [13] is reported as 4.98%, the score [14] is reported as 1.39 and the rescue above control [15] is reported as 1.16. It also gave a cytochrome c release ratio [16] of 0.65, an inhibition of aggregation [17] of 70.1% and a glutamate uptake change [18] of -6.22%. The inclusion score [19] was 2, the aggregation suppression score [20] was 0.899 and the parasite load remaining [6] was 89.7% (inactive) and 64.4% (inactive) and 28.3% (inactive). The viability [6] was 71.1% and 91.3% and 70.5%, the red/green cell ratio (normalised) [2] was 1.2 (inactive) and the normalised cell number [2, 21] was 0.81. The normalised cell number [2, 22] was 0.98, the fold change [3, 23] was 0.943 (inactive) and 0.879 (inactive) and the fold change [3, 24] was 0.921 and 0.998. The cell count [3, 25] was 11800 and 10100, the cell count [3, 26] was 12500 and 11500 and the z-score [7, 27] was 0.0944 (inactive). For the same compound, the z-score [7, 28] was 0.173, the remaining NAD [8] was 10 nM (inactive) and the luciferase signal [9] was 64 AU (inactive). For the same compound, the z-score [5] was 0.895 (inactive).
Work on `CN1CCN(C(c2ccccc2)c2ccc(Cl)cc2)CC1` (centres undefined) yielded an inhibition [13] of 9.79%, a score [14] of 1.32 and a rescue above control [15] of 0. For the same compound, the cytochrome c release ratio [16] was 1.15, the inhibition of aggregation [17] was 65.4% and the glutamate uptake change [18] was 11.5%. For the same compound, the aggregation suppression score [20] was 0.963, the survival [11] was 1.83 (inactive) and the parasite load remaining [6] was 76% (inactive) and 58.1% (inactive). For the same compound, the viability [6] was 93.1% and 88.3%, the red/green cell ratio (normalised) [2] was 1.15 (inactive) and the normalised cell number [2, 21] was 1.09. For the same compound, the normalised cell number [2, 22] was 1.26, the fold change [3, 23] was 0.825 (inactive) and 0.923 (inactive) and the fold change [3, 24] was 1.22 and 0.572. The cell count [3, 25] was 7440 and 10400, the cell count [3, 26] was 9010 and 11300 and the z-score [7, 27] was 0.513 (inactive). For the same compound, the z-score [7, 28] was 1.23, the remaining NAD [8] was 10 nM (inactive) and the luciferase signal [9] was 100 AU (inactive).
`O=C(O)C1CCCNC1` (centres undefined) gave an inhibition [13] of 28%, a score [14] of 2.59 and a rescue above control [15] of -9.05. For the same compound, the cytochrome c release ratio [16] was 1.08, the inhibition of aggregation [17] was 41.5% and the glutamate uptake change [18] was -1.16%. For the same compound, the inclusion score [19] was 2, the aggregation suppression score [20] was 1.59 and the period change [10] was 0.19 h (inactive). The parasite load remaining [6] was 89.7% (inactive), the viability [6] was 95.9% and the inhibition [12] was 0% (inactive). For the same compound, the fluorescence ratio (interference) [1] was 0.9 (inactive), the red/green cell ratio (normalised) [2] was 0.84 (inactive) and the normalised cell number [2, 21] was 1.28. For the same compound, the normalised cell number [2, 22] was 1.08, the fold change [3, 23] was 0.976 (inactive) and 0.953 (inactive) and the fold change [3, 24] was 1.22 and 0.942. The cell count [3, 25] was 9840 and 8650, the cell count [3, 26] was 10100 and 9080 and the outcome [4] was “inactive”. The z-score [5] was 0.695 (inactive).
With `c1ccc(C2CN3CCSC3=N2)cc1` (centres undefined) the period change [10] was 0.075 h (inactive), the survival [11] was 5.17 (inactive) and 92.1 (inactive) and the parasite load remaining [6] was 183% (inactive) and 71.5% (inactive). For the same compound, the viability [6] was 108% and 76.2%, the inhibition [12] was -2% (inactive) and the fluorescence ratio (interference) [1] was 1 (inactive). The red/green cell ratio (normalised) [2] was 1.29 (inactive) and 1 (inactive), the normalised cell number [2, 21] was 0.85 and 1.04 and the normalised cell number [2, 22] was 1.1 and 1.05. For the same compound, the fold change [3, 23] was 0.894 (inactive) and 0.914 (inactive) and 0.823 (inactive), the fold change [3, 24] was 2.54 and 0.996 and 1.2 and the cell count [3, 25] was 8980 and 9120 and 8770. For the same compound, the cell count [3, 26] was 10000 and 9980 and 10700, the outcome [4] was “inactive” and the z-score [7, 27] was 0.49 (inactive). The z-score [7, 28] was 0.36, the remaining NAD [8] was 10 nM (inactive) and the z-score [5] was 0.64 (inactive).
In the case of `C[C@]12C=CC(=O)C=C1CCC1C2[C@@H](O)C[C@@]2(C)C1CC[C@]2(O)C(=O)COP(=O)(O)O` (some centres undefined), the red/green cell ratio (normalised) [2] is reported as 1.33 (inactive), the normalised cell number [2, 21] is reported as 0.86 and the normalised cell number [2, 22] is reported as 1.15. The fold change [3, 23] was 0.855 (inactive), the fold change [3, 24] was 1.09 and the cell count [3, 25] was 6110. The cell count [3, 26] was 7150.
Compound `C[C@@H]1CC2C3CCC4=CC(=O)C=C[C@]4(C)[C@@]3(F)[C@@H](O)C[C@]2(C)[C@@]1(O)C(=O)CO` (some centres undefined) has an inhibition [13] of -20.4%, a score [14] of 1.07 and a rescue above control [15] of -7.18. The cytochrome c release ratio [16] was 0.84, the inhibition of aggregation [17] was 31.7% and the glutamate uptake change [18] was 53.3%. The inclusion score [19] was 2, the aggregation suppression score [20] was 1.35 and the parasite load remaining [6] was 152% (inactive) and 64.1% (inactive). For the same compound, the viability [6] was 77.2% and 87.1%, the red/green cell ratio (normalised) [2] was 1.24 (inactive) and the normalised cell number [2, 21] was 1.34. The normalised cell number [2, 22] was 1.66, the fold change [3, 23] was 0.825 (inactive) and the fold change [3, 24] was 2.2. For the same compound, the cell count [3, 25] was 7310 and the cell count [3, 26] was 8850.
In the case of `CC1CC(OC(=O)C(O)c2ccccc2)CC(C)(C)C1` (centres undefined), the red/green cell ratio (normalised) [2] is reported as 1 (inactive), the normalised cell number [2, 21] is reported as 1.03 and the normalised cell number [2, 22] is reported as 1.03. The fold change [3, 23] was 0.925 (inactive) and 0.927 (inactive), the fold change [3, 24] was 0.697 and 0.603 and the cell count [3, 25] was 7310 and 7360. For the same compound, the cell count [3, 26] was 7900 and 7940, the z-score [7, 27] was -0.227 (inactive) and the z-score [7, 28] was -0.184. For the same compound, the remaining NAD [8] was 10 nM (inactive).
